Records with an inconclusive call do not appear. Unmarked numbers belong to inactive results. Calls follow the shape of the full dose curve.
Experiment: Cell Viability - BJ (AID 421);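 also: cells exposed to compound for 40 hours at 37 °C before readout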
Settings: BJ fibroblast viability, qHTS
How it was run: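 Quantitative HTS: ATP depletion in BJ cells after 40 hr compound exposure in complete culture medium, detected with CellTiter-Glo; AC50 from standard Hill fits.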
Potency is read from the fitted curve at half-maximal effect.

SMILES | Potency
CCCCCCc1ccc(-c2ccc(C#N)cc2)cc1 | > 92 µM
Nc1cnn([C@@H]2O[C@H](CO)[C@@H](O)[C@H]2O)c(=O)n1 | > 92 µM
CCCCCCCCOc1ccc(C(=O)O)cc1 | > 92 µM
Oc1c(Cl)cc(Cl)c(Cl)c1Cl | > 92 µM
CC(C)OCC1CO1 (centres undefined) | > 92 µM
C/C(Cl)=C/CCl | > 92 µM
CCCCNCC | > 92 µM
O=c1[nH]ncc2ccccc12 | > 92 µM
c1ccc(COCc2ccccc2)cc1 | > 92 µM
O=[N+]([O-])c1cccc(I)c1 | > 92 µM
Nc1ccc2c(c1)C(=O)c1ccccc1C2=O | > 92 µM
c1ccc2c(c1)ccc1ccccc12 | > 92 µM
Nc1ccc(N=Nc2ccccc2)c(N)c1 | > 92 µM
Cc1ccc(C(=O)O)cc1[N+](=O)[O-] | > 92 µM
COc1ccc([N+](=O)[O-])cc1N | > 92 µM
OCC(CO)(CBr)CBr | > 92 µM
Nc1cc(C(=O)O)c(O)c(S(=O)(=O)O)c1 | > 92 µM
Oc1ccc2c(c1)OCO2 | > 92 µM
c1ccncc1 | > 92 µM
CC(=O)OC1CC(C)OC(C)O1 (centres undefined) | > 92 µM

SMILES | Potency
O=C(OCc1ccccc1)c1ccccc1O | > 92 µM
C/C=C/C=C/C=O | > 92 µM
CCN(CC)c1ccc2c(C)cc(=O)oc2c1 | > 92 µM
c1c[nH]cn1 | > 92 µM
c1ccc(SCCSc2ccccc2)cc1 | > 92 µM
O=C(O)/C=C/c1ccc(/C=C/C(=O)O)cc1 | > 92 µM
CCCCOC(=O)COc1ccc(Cl)cc1Cl | > 92 µM
CC(=O)OC(C(=O)c1ccccc1)c1ccccc1 (centres undefined) | > 92 µM
CCCCCCN | > 92 µM
CC(=O)Nc1cccc(C)c1 | > 92 µM
CCC(Cl)CC(Cl)C(Cl)C(Cl)C(Cl)C(C)Cl (centres undefined) | > 92 µM
COc1ccc(C)cc1N | > 92 µM
CCc1ccc(C(c2ccc(CC)cc2)C(Cl)Cl)cc1 | > 92 µM
C[C@@H]1CC2(OC(O)[C@]3(C)O[C@H]23)O[C@H]2C[C@@]3(C)[C@@H]4CC[C@H]5C(C)(C)C(O[C@@H]6OC[C@@H](O)[C@H](O)[C@H]6O)CC[C@@]56C[C@@]46CC[C@]3(C)[C@@H]12 (some centres undefined) | > 92 µM
O=[N+]([O-])c1ccccc1Nc1ccccc1 | > 92 µM
C=CC1CO1 (centres undefined) | > 92 µM
COc1cc(-c2ccc(N=C=O)c(OC)c2)ccc1N=C=O | > 92 µM
CCOC(=O)C1OC1c1ccccc1 (centres undefined) | > 92 µM
COc1ccc(C(=O)Nc2ccccc2)cc1[N+](=O)[O-] | > 92 µM

Source: PubChem BioAssay (NCATS)
